High-throughput results: PubChem, SRMLSC
Spn MK inh – S. pneumoniae mevalonate kinase inhibition; purified MK, PK/LDH-coupled NADH absorbance 340 nm; inhibition, % at 10 µM; actives 0.48% (n = 65,000); AID 555;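 active = ranked among the strongest by inhibition in the single 10 µM screen, a fixed top-ranked set picked for dose follow-up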
Spn DPM-DC inh – inhibitors of Streptococcus pneumoniae diphosphomevalonate decarboxylase; AID 556; actives 0.49% (n = 65,000); calls only at 10 µM; purified DPM-DC, PK/LDH coupled NADH fluorescence;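 active = the 320 compounds with the highest percent inhibition in the single-dose primary screen, excluding strongly autofluorescent ones, cut at about 32% in these data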;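 note: kinetic rate of NADH fluorescence loss reporting ADP formed by the decarboxylase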
Autofluor 339 – intrinsic fluorescence of library compounds, ex339/em460 – biochemical, MLSMR library, data from DPM-DC assay, artefact control, profiling panel; compound autofluorescence, ex339/em460 nm, NADH buffer; stronger effect = higher value; 1 = no-compound wells, NADH background; fluorescence fold increase at 10 µM; actives 5.5% (n = 65,000); AID 709;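 active = at 10 µM, mean starting fluorescence two-fold or more over control wells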;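 note: signal is the first read of a kinetic run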
Abs 340nm – compound absorbs light at 340 nm. fold change at 10 µM. AID 708. compound absorbance at 340 nm, fold over control. 65,000 tested, under 10 active;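 active = at 10 µM dose, initial 340 nm absorbance at least 2 fold that of control wells; inactive = change under 2 fold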;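 note: initial absorbance extrapolated from kinetic A340 decline of NADH oxidation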
Spn PMK inh – blocks S. pneumoniae phosphomevalonate kinase; AID 539; actives 0.49% (n = 65,000); inhibition, % at 10 µM; purified PMK, PK/LDH-coupled NADH absorbance 340 nm;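 active = top-ranked compounds by inhibition in the single 10 µM screen, taking a fixed number of the strongest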;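 note: 0% = full reaction with DMSO carrier and 100% = background rate without enzyme reaction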
NADH enzymes – blocks coupling enzymes of NAD/NADH assays; coupled PK/LDH NADH assays, four targets; IC50, µM (highest dose often 10 µM), for inactives: top-dose inhibition; actives 0.02% (n = 65,000); AID 774;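 active = single-dose screening hits from any of four coupled enzyme assays that gave an IC50 when retested across doses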;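 note: the DPM-DC format reads NADH fluorescence rather than 340 nm absorbance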
* hit, by the source's call; i = inactive; x = no result shown; + = active, no number. Hits are enriched below; roughly 6.3% of the tested compounds scored in any of these assays.

SMILES | Spn MK inh | Spn DPM-DC inh | Autofluor 339 | Abs 340nm | Spn PMK inh | NADH enzymes
Cc1sc(NC(=O)CSc2nnc(COc3ccccc3)n2C)c(C#N)c1C | 9 | i | 2.1* | 1 | 17 | 5%
CCOc1cc(S(=O)(=O)NCCc2ccccc2C)c(OCC)cc1-n1cnnn1 | 0 | x | 3.9* | 1.1 | 0 | 0%
O=c1oc2ccccc2c(N2CCCCC2)c1CN1CCCCC1 | 14 | i | 1 | 1 | 5 | 2%
Cc1ccc2cc(CN(CC(C)C)C(=O)C3CCCO3)c(=O)[nH]c2c1 (configuration not stated) | 3 | i | 1.2 | 1 | 3 | 3%
CN(C)c1oc(-c2ccco2)nc1C#N | 13 | x | 4* | 1.1 | 14 | 14%
Cc1cc(C)n2cc(CSc3ncccc3C(=O)O)nc2n1 | 9 | x | 5* | 1 | 13 | 11%
Cc1ccc2nc3c(cc(C#N)c(=O)n3CCN3CCOCC3)c(=O)n2c1 | 7 | i | 3* | 1 | 1 | 9%
COc1ccccc1N1CCN(C/C=C/c2ccc(N(C)C)cc2)CC1 | 35 | i | 1.2 | 1.1 | 0 | 12%
CCCC(=O)Nc1ccc(-c2nc3cc(C)c(C)cc3o2)c(O)c1 | 10 | x | 2.2* | 1.2 | 7 | 9%
CCOC(=O)N1CCN(S(=O)(=O)c2ccc(C(=O)Nc3nc4ccc(F)cc4s3)cc2)CC1 | 8 | x | 4.6* | 1.1 | 22 | 15%
N=c1n(CCN2CCOCC2)c2ccccc2n1Cc1ccccc1Br | 1 | i | 1.1 | 1 | 6 | 2%
CCOC(=O)c1cnc(SCC(=O)Nc2cc(C(F)(F)F)ccc2N2CCOCC2)nc1N | 5 | i | 1.1 | 1 | 11 | 5%
S=C1SCN(Cc2ccccn2)CN1Cc1ccco1 | 2 | i | 1.1 | 0.99 | 13 | 5%
COc1ccccc1N(CC(=O)Nc1cc(C)on1)S(=O)(=O)c1cccs1 | 3 | i | 1.1 | 1 | 7 | 3%
CC(=O)c1c(C)[nH]c(C(=O)CSc2nnc(CN3CCCCCC3=O)n2-c2ccccn2)c1C | 10 | i | 1 | 1 | 7 | 6%
CN(C)c1ccc(NC(=O)c2cc3c(=O)n4ccccc4nc3n2C)cc1 | 8 | i | 1.7 | 1 | 7 | 6%
COc1ccc(NC(=O)CN2CCN(S(=O)(=O)c3ccc(C(C)C)cc3)CC2)cc1OC | 5 | i | 1.1 | 0.97 | 12 | 6%
N#Cc1cc2ccc(N3CCOCC3)cc2cc1C#N | 10 | x | 2.5* | 1 | 4 | 3%
CCc1cc2c(CN3CCN(C)CC3)cc(=O)oc2cc1O | 9 | x | 3.8* | 1.1 | 6 | 8%
Cc1cc(OCC(=O)C(C)(C)C)c2c(C)c(C)c(=O)oc2c1 | 4 | x | 2.1* | 1.1 | 12 | 8%
O=C(c1ccccc1-c1nc2ccccc2[nH]1)N1CCCCC1 | 12 | i | 1.1 | 0.96 | 15 | 9%
COc1ccc(C)cc1NC(=O)CCC(=O)Nc1ccc2nc(N3CCN(C)CC3)cc(C)c2c1 | 8 | i | 2.5* | 1 | 8 | 15%
Cc1nc(-c2ccccc2)cc(=O)[nH]1 | 4 | i | 1.1 | 1 | 10 | 5%
CCCCN(C)C(=O)CCC(=O)Nc1ccc2nc(N3CCOCC3)cc(C)c2c1 | 7 | x | 4.8* | 1.1 | 12 | 10%
CCSc1ccc2nnc(-c3ccc(F)cc3)n2n1 | 11 | i | 2* | 1 | 14 | 12%
SMILES | Spn MK inh | Spn DPM-DC inh | Autofluor 339 | Abs 340nm | Spn PMK inh | NADH enzymes
Cc1cccc(OCc2nc(C#N)c(N3CC(C)CC(C)C3)o2)c1 (configuration not stated) | 8 | i | 1.1 | 1 | 0 | 3%
COC(=O)Cn1c(CN2CCOCC2)nc2c1c(=O)[nH]c(=O)n2C | 1 | i | 0.94 | 1 | 5 | 2%
O=C(Cn1cc(C(F)(F)F)ccc1=O)N1CCN(S(=O)(=O)c2ccccc2)CC1 | 0 | i | 1.1 | 0.99 | 27* | 9%
COC(=O)C1=C(C)NC(C)=C(C(=O)OC)C1c1cc2ccc(C)cc2[nH]c1=O | 5 | i | 2.2* | 1.1 | 6 | 8%
C=CCn1cnc2c(c1=O)c1nc3ccccc3nc1n2/N=C/c1ccccn1 | 7 | i | 2.5* | 1.2 | 7 | 12%
CCCCn1c(SCC(=O)Nc2ccc(OC)cc2)nc2ccc(N3CCOCC3)cc2c1=O | 7 | i | 2.4* | 0.98 | 4 | 7%
